Active and inactive are the calls of the source. Unless noted, no rule for the calls is given here.

Results on 5 molecules are retold here after PubChem BioAssay.

Experiment [1] in a line: A549 cell viability effects, profiling panel, calcein-AM fluorescence, 48 h, basal (AID 1162). Also: test concentration not given here. As to conditions: higher = more signal.
Experiment [2] in a line: adipocyte viability effects, profiling panel, cell-based, 3T3-L1 adipocytes, calcein-AM fluorescence, 48 h, basal (AID 1163). Also: test concentration not given here. The conditions noted are these: 3T3-L1 adipocytes viability, higher = more signal.
Experiment [3] can be described thus: HepG2 cell viability effects, profiling panel, calcein-AM fluorescence, 48 h, basal (AID 1164). Also: test concentration not given here. The conditions noted are these: higher = more signal.
Experiment [4] is described as follows: MM1S cell viability effects, profiling panel, calcein-AM fluorescence, 48 h, basal (AID 1165).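 Also: viability of MM1S multiple myeloma cells under basal unstimulated conditions; test concentration not given here.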 As to conditions: higher = more signal.
Experiment [5] is described as follows: basal RPMI8226 viability, no added stimulus, profiling panel, cell-based, calcein-AM fluorescence, 48 h, PK04 Diversity Set (AID 1166).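 Also: cells grown under basal conditions without added stimulus; test concentration not given here.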 As to conditions: RPMI8226 myeloma viability, higher = more signal.
Experiment [6] in a line: basal HepG2 mitochondrial membrane potential changes, profiling panel, cell-based, JC-1 fluorescence, 24 h, 100 nL compound (AID 1167). Also: test concentration not given here. The conditions noted are these: higher = more signal.
The nature of experiment [7]: basal 3T3-L1 adipocyte mitochondrial potential changes, profiling panel, cell-based, JC-1 fluorescence, 3T3-L1 adipocytes, 24 h, 100 nL compound (AID 1168). Also: test concentration not given here. The conditions noted are these: JC-1 mitochondrial fluorescence, higher = more signal, called active from +8 up or from −8 down.
Experiment [8] in a line: basal RPMI8226 mitochondrial membrane potential changes, profiling panel, cell-based, JC-1 fluorescence, 24 h, 100 nL compound (AID 1169). Also: test concentration not given here. The conditions noted are these: RPMI8226 myeloma, JC-1 mitochondrial potential fluorescence, higher = more signal.
A short description of experiment [9]: basal MM1S mitochondrial membrane potential changes, profiling panel, cell-based, JC-1 fluorescence, 24 h, 100 nL compound (AID 1170). Also: test concentration not given here. The conditions noted are these: higher = more signal.
A short description of experiment [10]: A549 lung cancer cell viability effects, profiling panel, resazurin fluorescence, 24 h, PK04 Diversity Set (AID 1171). Also: test concentration not given here. As to conditions: higher = more signal, called active from +8 up or from −8 down.
The nature of experiment [11]: HepG2 liver cancer cell viability effects, profiling panel, resazurin fluorescence, 24 h, PK04 Diversity Set (AID 1172). Also: test concentration not given here. As to conditions: higher = more signal. In general terms: The colour change of resazurin is a common sign of viable cells or microbes.
Experiment [12] can be described thus: basal S. cerevisiae growth modulation, no modifier, primary screen, OD600, strain BY4716, 24 h, basal condition (AID 1173). The conditions noted are these: OD600, 24 h, higher = more signal, called active from +8 up or from −8 down.
The nature of experiment [13]: MM1S myeloma cell viability, profiling panel, resazurin fluorescence, basal, 24 h, PK04 Diversity Set (AID 1174).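 Also: MM1S multiple myeloma cell line; test concentration not given here.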 As to conditions: higher = more signal, called active from +8 up or from −8 down.
Experiment [14] concerns the target Dihydroorotate dehydrogenase (quinone), mitochondrial (Plasmodium falciparum (isolate 3D7)) (UniProt Q08210). Description: PfDHODH enzyme inhibitors, primary screen, biochemical, C-terminal His tag, absorbance 600 nm (AID 1175).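 Also: recombinant parasite enzyme with a five histidine tag at its C terminus; test concentration not given here.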 The conditions noted are these: DCIP absorbance 600 nm, higher = more signal, called active from +8 up or from −8 down.
Experiment [15] in a line: P. aeruginosa biofilm formation inhibitors, primary screen, strain PAO1, LB-PBS medium, absorbance 600 nm (AID 1176). Also: test concentration not given here. The conditions noted are these: P. aeruginosa PAO1 growth/biofilm, A600, 12 h; higher = more signal.
Experiment [16] in a line: S. cerevisiae RM11-1a growth modifiers, primary screen, strain RM11-1a, OD600, basal, 24 h (AID 1177).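 Also: cultures grown under basal conditions with no added stressor; test concentration not given here.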 The conditions noted are these: OD600, 24 h, higher = more signal, called active from +8 up or from −8 down.
A short description of experiment [17]: E. coli acrAB mutant growth effects, primary screen, E. coli filamentation inducers, strain DRC39, OD650, 24 h (AID 1178).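 Also: growth measured as culture turbidity by optical density at 650 nm; test concentration not given here.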 The conditions noted are these: higher = more signal, called active from +8 up or from −8 down.
The nature of experiment [18]: E. coli acrAB mutant growth effects, primary screen, E. coli filamentation inducers, strain DRC39, OD650, 48 h (AID 1179).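 Also: screen aims at cell division blockers that make cells filament.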 The conditions noted are these: E. coli DRC39 delta-acrAB growth, higher = more signal, called active from +8 up or from −8 down.
The nature of experiment [19]: RPMI8226 myeloma cell viability, profiling panel, resazurin fluorescence, basal, 24 h, PK04 Diversity Set (AID 1180).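 Also: RPMI8826 multiple myeloma cell line at 5000 cells per well; test concentration not given here.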 The conditions noted are these: higher = more signal.
The target of experiment [20] is E3 ubiquitin-protein ligase XIAP (Homo sapiens) (UniProt P98170). As to the kind of experiment: XIAP binders, primary screen, biophysical, small-molecule microarray, fluorescence 635 nm (AID 1181).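 Also: score merges 667 nm emission and signal to noise over triplicate slides.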 As to conditions: small-molecule microarray binding, higher = more signal.
E3 ubiquitin-protein ligase XIAP (Homo sapiens), sequence (P98170 whole entry, looked up): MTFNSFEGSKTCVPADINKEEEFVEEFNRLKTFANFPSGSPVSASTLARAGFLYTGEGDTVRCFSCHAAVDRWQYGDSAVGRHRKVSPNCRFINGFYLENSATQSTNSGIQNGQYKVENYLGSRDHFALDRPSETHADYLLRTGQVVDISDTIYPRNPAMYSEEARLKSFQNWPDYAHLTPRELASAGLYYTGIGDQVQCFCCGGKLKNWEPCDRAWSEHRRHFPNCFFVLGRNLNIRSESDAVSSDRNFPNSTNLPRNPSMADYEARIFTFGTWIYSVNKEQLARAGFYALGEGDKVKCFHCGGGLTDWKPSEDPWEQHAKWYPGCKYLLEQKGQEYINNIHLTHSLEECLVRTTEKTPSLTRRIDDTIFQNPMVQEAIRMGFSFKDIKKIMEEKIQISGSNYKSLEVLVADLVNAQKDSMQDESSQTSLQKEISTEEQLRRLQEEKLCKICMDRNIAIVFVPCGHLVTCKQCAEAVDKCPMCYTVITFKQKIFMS

Dihydroorotate dehydrogenase (quinone), mitochondrial (Plasmodium falciparum (isolate 3D7)), sequence (Q08210 whole entry, looked up): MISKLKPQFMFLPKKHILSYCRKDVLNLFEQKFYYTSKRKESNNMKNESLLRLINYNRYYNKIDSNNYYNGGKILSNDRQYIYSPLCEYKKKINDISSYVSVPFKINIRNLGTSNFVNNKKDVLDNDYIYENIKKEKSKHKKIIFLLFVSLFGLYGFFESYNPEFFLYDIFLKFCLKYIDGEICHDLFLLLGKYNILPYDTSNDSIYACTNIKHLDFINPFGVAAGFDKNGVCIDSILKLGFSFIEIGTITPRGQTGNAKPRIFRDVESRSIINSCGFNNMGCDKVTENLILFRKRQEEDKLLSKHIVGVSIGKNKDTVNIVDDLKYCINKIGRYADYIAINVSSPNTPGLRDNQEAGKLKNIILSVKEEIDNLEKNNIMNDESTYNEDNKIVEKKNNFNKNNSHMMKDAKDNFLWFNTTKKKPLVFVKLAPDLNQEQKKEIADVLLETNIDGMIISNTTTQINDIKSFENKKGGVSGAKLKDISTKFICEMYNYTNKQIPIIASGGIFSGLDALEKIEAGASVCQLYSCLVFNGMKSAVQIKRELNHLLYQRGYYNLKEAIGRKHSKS

Regarding `CC(C)N1C(=O)C[C@@](C(=O)O)(c2ccc([N+](=O)[O-])cc2)[C@H]1c1ccc(CO)cc1`, the z-score in [1] is 2.22; in experiment [2], -0.246; in experiment [3] it was 0.74; in experiment [4], 0.389; in experiment [5], 1.1; in experiment [6], 1.52. The z-score was 0.546 (inactive) in experiment [7]; -0.108 in [8]; 0.435 in experiment [9]; -0.602 (inactive) in experiment [10]; -0.847 in experiment [11]; -0.717 (inactive) in [12]. Moreover, the z-score in experiment [13] was 0.305 (inactive); in [15], 0.0309 (inactive); in experiment [16], 0.196 (inactive); in [17] it was 0.732 (inactive); in experiment [18] it was 0.684 (inactive); in experiment [19], 0.191. For the same molecule, the composite z-score was -1.24 (inactive) in experiment [14] and -0.169 in experiment [20].

`N[C@@H](Cc1ccccc1)C(=O)NCc1cn(Cc2ccccc2)nn1`: the z-score in [1] is 0.322; in [2] it was 0.0811; in experiment [3] it was -0.256; in experiment [4], -0.0838; in [5], -1.11; in experiment [6], 0.178. In addition, the z-score in experiment [7] is -0.0638 (inactive); in experiment [8], 0.556; in [9] it was 0.919; in experiment [10], 0.825 (inactive); in experiment [11] it was 0.68; in experiment [12], -1.38 (inactive). Moreover, the z-score was 0.323 (inactive) in [13]; -0.452 (inactive) in experiment [15]; -0.0114 (inactive) in [16]; 1.35 (inactive) in [17]; 0.614 (inactive) in [18]; 0.449 in experiment [19]. Moreover, the composite z-score is -0.777 (inactive) in experiment [14] and -0.227 in experiment [20].

`CC(=O)NCCCC[C@@H]1NC(=O)[C@@H]2C[C@H](C(=O)NCCCCCN)[C@H](c3cccc(OCCO)c3)N2C1=O`: the z-score in experiment [1] is 1.3; in experiment [2], 0.749; in experiment [3], 0.74; in experiment [4], 0.151; in [5] it was 1.3; in [6] it was 0.0102. Moreover, the z-score is 0.608 (inactive) in [7]; -0.721 in experiment [8]; -0.0434 in experiment [9]; 0.914 (inactive) in experiment [10]; 0.619 in experiment [11]; -0.659 (inactive) in experiment [12]. For the same molecule, the z-score in experiment [13] is 0.427 (inactive); in [15], 0.392 (inactive); in [16], -1.42 (inactive); in experiment [17], 1.03 (inactive); in [18], 1.9 (inactive); in experiment [19] it was 0.0926. For the same molecule, the values for the composite z-score in experiment [14] and in experiment [20] were -0.585 (inactive) and 0.087, respectively.

In the case of `COc1ccc([Si](C)(C)[C@@H]2[C@@H](CCO)O[C@]3(C(=O)N(Cc4ccccc4)c4ccc(N5CCOC5=O)cc43)[C@H]2C)cc1`, the z-score in [1] was -1.39; in experiment [2], 1.67; in experiment [3], -1.26; in [4], -2.34; in [5], -3.44; in experiment [6] it was -0.309. Besides, the z-score in [7] was 0.168 (inactive); in experiment [8], -0.947; in experiment [9] it was -0.756; in experiment [10] it was -1.94 (inactive); in experiment [11] it was -1.13; in experiment [12], 1.81 (inactive). The z-score in experiment [13] was -2.51 (inactive); in experiment [15] it was 0.933 (inactive); in [16], 4.01 (inactive); in experiment [17], -0.957 (inactive); in experiment [18], -0.978 (inactive); in [19], -2.79. In addition, the composite z-score in experiment [14] is -0.981 (inactive); in experiment [20], 0.0605.

For `C=C(/C(=C/C[C@H](OC(=O)c1ccncc1)c1ccc(CO)o1)c1cnc2ccccc2c1)C(C)C`, the z-score is 1.07 in experiment [1]; 0.521 in experiment [2]; -0.181 in experiment [3]; -2.88 in experiment [4]; -1.25 in experiment [5]; -0.211 in [6]. Further, the z-score was 0.0957 (inactive) in experiment [7]; 0.319 in experiment [8]; -0.161 in [9]; 0.208 (inactive) in [10]; -0.0499 in [11]; -1.2 (inactive) in [12]. The z-score is -0.0537 (inactive) in [13]; 1.16 (inactive) in experiment [15]; 0.481 (inactive) in experiment [16]; 0.586 (inactive) in [17]; 0.0868 (inactive) in [18]; 0.601 in [19]. Moreover, the results for the composite z-score in experiment [14] and in [20] were -7.44 (inactive) and -0.0749, respectively.
